Out of some 48,000 compounds screened, about 13,000 (27%) showed an effect of 50% or more. This is one part of the list.
Test system: Wolbachia pipientis
Experiment: Anti-Wolbachia Cell-Based Screen
Assay type: functional
Parameters: scale not given: in the data most compounds retested in dose-response had high values
Settings: 5 µM

Structure (SMILES) | Percent Effect
Cn1nnnc1SCCC(=O)NCC(C)(C)c1ccccc1F | -11.64%
CCc1ocnc1C(=O)N1CCOCC1CC(=O)c1ccccc1 (stereo not drawn) | -28.11%
CCc1cnc(C)nc1NCCN1CCCCCC1 | -2.933%
CCOc1ncccc1-c1cc2c(cc1C(N)=O)OCO2 | 2.212%
O=c1cc(CN2CCCC2)nc2n1CCCN(S(=O)(=O)C1CC1)C2 | 95.22%
COc1cccc(NC(=O)NCC(C)(O)CCSC)c1OC (stereo not drawn) | -0.9088%
CS(=O)(=O)N1CCN(C(=O)Cn2ccc3c(Cl)cccc32)CC1 | 10.52%
OC[C@H]1CN(Cc2c(Cl)cncc2Cl)C[C@H]1CN1CCCCCC1 | -60.78%
c1ccc(C2CCCN2C2CCSCC2)nc1 (stereo not drawn) | -12.25%
Cc1ncsc1-c1nnc(C2CCN(Cc3cccc(Cl)c3)CC2)o1 | 113.8%
CC(C)(C)Cc1noc2ncc(C(=O)N3CCCSCC3)cc12 | -8.808%
COc1ccccc1-c1nc(C(=O)N(C)C)n2ccncc12 | 107.3%
CCOCCn1c(=O)[nH]c2cc(C(=O)N(C)CCc3cn[nH]c3)ccc21 | -12.36%
Cn1cnc(C(=O)N2CC3(CCN(S(=O)(=O)c4ccccc4)C3)C2)c1 | -0.5352%
COc1cc(N2CCC3(CC(=O)N(Cc4csc(C)n4)C3)C2)ncn1 (stereo not drawn) | 116.5%
COCCC(=O)N1CCC2(CCN(Cc3cccc(F)c3)CC2)CC1.O=C(O)C(F)(F)F | -14.44%
Cn1c(C2CC2)nc2cc(NC(=O)C3(O)CCCC3)ccc21 | -3.273%
Cc1cccc(CN2C[C@@H]3CN(C(=O)c4ccco4)C[C@@H]3C2=O)c1 | -8.497%
COc1ccc(NC(=O)CN2CCS(=O)(=O)CC2)cn1 | -4.778%
Cc1occc1C(=O)N1C[C@H]2CCCC(OCc3cccnc3)[C@H]2C1.O=C(O)C(F)(F)F (stereo partly drawn) | -5.108%
CCC1CN(CC(=O)Nc2cc(C)nn2C)CCO1 (stereo not drawn) | 11.37%
O=C(Cn1ccc2c(Cl)cccc21)N[C@@H](C(=O)O)c1ccccc1 | 2.253%
CCCc1nnc(NC2CCN(Cc3ccc(F)c(F)c3)CC2)o1 | -13.59%
COc1cccc2[nH]cc(CCNC(=O)N3CCOCC3C3CC3)c12 (stereo not drawn) | -14.93%
O[C@H]1CN(c2nc(-c3ccccc3)no2)C[C@@H]1N1CCOCC1 | 10.35%

Structure (SMILES) | Percent Effect
CCCS(=O)(=O)NC(=O)c1ccc(-n2nc(C)cc2C)cc1 | -12.15%
Cc1ncnc2c1CCN(S(=O)(=O)C1CC1)CC2 | 105%
Cc1cccc(C(=O)N2C[C@@H]3[C@H](CC(=O)NC(C)C)[C@@H]3C2)n1.O=C(O)C(F)(F)F | -21.16%
CCN1CCN(CCNC(=O)c2sc(C(C)C)nc2C)CC1 | 114.4%
CC(C)n1ccnc1C1CCCN(c2ccccn2)C1 (stereo not drawn) | 3.899%
Cc1ccc(CCNC(=O)N2CCC(Cc3cnn(C)c3)C2)cn1 (stereo not drawn) | 129.7%
CCOC(=O)c1nc(CN2CCN(C(C)C(=O)NC3CC3)CC2)cs1 (stereo not drawn) | -13.36%
NC(=O)c1csc(N2C[C@@H](CN3CCOCC3)[C@@H](CO)C2)n1 | 103.5%
CC(C)Cc1cc(NC(=O)c2ccc3[nH]nnc3c2)n(C)n1 | -17.03%
CN(CC(O)C1CC1)C(=O)c1ccc(-c2nc(C3CC3)no2)cc1 (stereo not drawn) | 4.636%
CC(=O)N(Cc1ncc(C)o1)C1CCN(Cc2noc(C)n2)C1 (stereo not drawn) | 3.628%
O=C(NCc1nnc2n1CCCC2)N(Cc1ccccc1F)C1CC1 | -10.57%
COc1c(CNCC(=O)N2CCN(C)CC2)c(C(C)C)nn1C | 95.67%
CCC(C(=O)NC)N(c1cccc(C)c1)S(C)(=O)=O (stereo not drawn) | 11.36%
Cc1nc(-c2ccccc2F)sc1C(=O)N1CCN(C)CC1 | 3.843%
O=C(NCc1ccco1)[C@@]12CCO[C@@H]1CCN(Cc1nccs1)C2 | -2.827%
O=C(NCCN1CCOCC1)c1cc(-c2ccccc2Cl)[nH]n1 | 0.5934%
Cc1cccc(-c2ccc(C(=O)NCC3CCCO3)c(=O)[nH]2)c1 (stereo not drawn) | 118.6%
O=S(=O)(c1cccs1)N1CCC(c2nc(-c3cccs3)no2)CC1 | 1.77%
Cc1csc(N2CCN(CC(=O)Nc3c(C)n[nH]c3C)CC2C)n1 (stereo not drawn) | 7.256%
CNC(=O)C(CCSC)NC(=O)c1ccc2ccccc2n1 (stereo not drawn) | 4.672%
Cc1nc(N2CCC3(CCCN(C(C)C)C3=O)C2)c2sccc2n1 (stereo not drawn) | -8.987%
COc1ccc(Cl)cc1C(=O)N1CCOC2(CNCCOC2)C1 (stereo not drawn) | -14.44%
CN(CCO)C[C@@H]1CN(Cc2ccccc2-c2ccccc2)C[C@@H]1CO | -1.449%
CC(NC(=O)Nc1nccs1)c1ccc(S(C)(=O)=O)cc1 (stereo not drawn) | 7.495%

Structure (SMILES) | Percent Effect
Cc1ncc(CNC(=O)Cc2cccs2)c(C2CCCN2C)n1 (stereo not drawn) | 125.2%
Cc1nc(C(C)C)sc1C(=O)N1CCN(C2CCSCC2)CC1 | 90.05%
Cn1cc(N2CCCC(NCc3cccc4c3OCCCO4)C2)cn1 (stereo not drawn) | 5.522%
CCOC(=O)C1(Cc2cccc(OC)c2)CCCN(Cc2ncc[nH]2)C1 (stereo not drawn) | 25.22%
CCc1oc(C(=O)NCCSc2ncn[nH]2)cc1CN1CCCC1 | 77%
COc1ccccc1CC(=O)N1CCC(NCc2cc[nH]c2)CC1 | 5.746%
O=C(Nc1cn[nH]c1)N(CCCO)C1CCc2ccccc21 (stereo not drawn) | -15.52%
CS(=O)(=O)c1cnc(N2CCCC2)nc1C1CCN(C(=O)C2CC2)CC1 | 114.1%
CCNC(=O)N1CCN(c2nc3ccccc3n2C)CC1 | 113.5%
Cc1ccc(NC2CCN(C(=O)CCc3ccncc3)CC2)nn1 | 118.5%
CC(=O)NCC1CCN(C(=O)NCc2ccc3c(c2)OCCO3)CC1 | -6.191%
CC(C)Oc1ncnc2c1CCN(c1cc(C(F)(F)F)ncn1)CC2 | -5.603%
Cc1ccc(N2CCN(C(=O)C(O)c3cccc(Cl)c3)CC2=O)cc1 (stereo not drawn) | -0.06478%
COCCCNC(=O)c1c(C)noc1C(C)C | 99.64%
CC(=O)N1C[C@@H](F)[C@@H](OCc2nc3ccc(C#N)cc3[nH]2)C1 | -0.3332%
O=C(Cc1ccc(F)cc1)NCCNS(=O)(=O)c1ccc(F)c(F)c1 | -6.551%
Cc1cc(NC(=O)NCc2ccc(S(=O)(=O)N3CCCC3)s2)no1 | -7.015%
COc1ccc(C(=O)Nc2ccccc2C(C)C)c(OC)n1 | 169%
O=C(O)C(F)(F)F.O=C(O)C(F)(F)F.O=C(O)C(F)(F)F.c1coc(CN2C[C@@H]3OCCN(CCN4CCCC4)[C@@H]3C2)c1 | -5.292%
CC(NC(=O)NCCCN(C)S(C)(=O)=O)c1cccc(Cl)c1 (stereo not drawn) | -5.228%
Cc1ccc(C(=O)NCc2ccc(N(C)C)cc2)cn1 | -15.59%
O=C(C1CCOCC1)N1CCN2C(=O)N(Cc3ccc(F)cc3)C[C@H]2C1 | -6.376%
O=C(Nc1ccccn1)C1CCN(Cc2cccc3c2OCCO3)CC1 | 88.18%
CN(C)C(=O)c1ccc2c(c1)N(C)C(CC(=O)NCCC(C)(C)C)CO2 (stereo not drawn) | 1.305%
CCOCc1nc(N2CCCC2)sc1C(=O)NCCC(=O)OCC | 118%

Structure (SMILES) | Percent Effect
Cc1cc(C)n(CC2CCCN2CC(=O)Nc2nncs2)n1 (stereo not drawn) | -0.6534%
COCc1nnc2n1CCN(Cc1ccoc1)C2.O=C(O)C(F)(F)F | -3.646%
CN(C)CCN1C[C@@H]2CN(S(=O)(=O)c3ccccc3)C[C@@H]2C1=O.O=C(O)C(F)(F)F | 104.5%
c1cnn(CC2CN(CC3CCCC3)CCO2)c1 (stereo not drawn) | 7.004%
CCCC1c2cccn2CCN1C(=O)Cn1cnc2sc(C)cc2c1=O (stereo not drawn) | 146.6%
O=C(CCCc1ccc(F)cc1)N1C[C@@H](CN2CCOCC2)[C@@H](CO)C1 | -13.37%
Cc1cc(C[C@@H]2CCC[C@H]2NCc2ccccc2C)on1.O=C(O)CC(O)(CC(=O)O)C(=O)O | 135%
NS(=O)(=O)c1ccc(CNC(=O)c2ccc(Cl)cc2F)cc1 | -5.173%
N#Cc1ccc(CN2C[C@@H]3OCC(=O)N(CC(N)=O)[C@@H]3C2)cc1 | -3.646%
CC(C)Oc1ccc(-c2csc(Cn3ccc(=O)[nH]c3=O)n2)cc1 | -3.236%
CN(Cc1cc2n(n1)CCCNC2)Cc1cc(-c2ccncc2)no1 | 4.022%
Cc1cnc(C(=O)N2CCCC(Cn3cc(CC(C)C)nn3)C2)cn1 (stereo not drawn) | -14.05%
Cc1nc(-c2cccs2)ccc1C(=O)N1CCN(CCO)CC1 | -3.936%
Cc1ncnc2c1CCN(C(=O)c1ccoc1)CC2 | -3.432%
CN(C)Cc1ccnc(C2CCCN2Cc2ccc(F)cn2)n1 (stereo not drawn) | 110.9%
COc1ncnc2c1CCN(c1cccc(F)c1)CC2 | 16.21%
COC1CCN(C(=O)Cn2nc(C)cc2C)CC1 | -14.02%
O=C(NC1CCS(=O)(=O)C1)c1sccc1-c1ccc(F)cc1 (stereo not drawn) | 12.15%
CCc1nc(N)nc(NCc2cnn3cccnc23)c1C | -10.8%
Cc1cc(C)nc(C2CCCN2C(=O)c2cnco2)n1 (stereo not drawn) | 140.7%
Cc1cc(C(O)CCNC(=O)COc2ccccc2F)c(C)o1 (stereo not drawn) | 1.741%
Cc1cccc(-c2nc(C)nn2CN2CCN(S(C)(=O)=O)CC2)c1 | -9.044%
CN(C(=O)NCCCN1CCCC1)C1CCN(c2ccccc2)C1=O (stereo not drawn) | -8.204%
